High-throughput results as filed in PubChem BioAssay.
In the library only some 1.1% were active in any assay of this set; here they are far more common.
miR-21 reporter: qHTS Assay for Modulators of miRNAs and/orActivators of miR-21; HeLa miR-21 FLuc reporter, luciferase, 48 h; Potency, µM (highest dose often 38.3 µM), for inactives: at the top dose activity change, positive = activation, hits mostly activators; 340,000 tested, under 10 active; AID 2288, 2010;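 note: % of control where 0% means no effect; miR-21 action dims this reporter so a rising signal means less miR-21 action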
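Compounds were titrated across several concentrations (up to approximately 40 uM) and incubated 48 hours with HeLa miR-21-FLuc reporter cells (miR-21 target sequence downstream of FLuc, endogenous miR-21). Readout was firefly luciferase luminescence after lytic detection reagent.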
TrxR1 substrate: qHTS Assay for Substrates of Mammalian Selenoprotein Thioredoxin Reductase 1 (TrxR1): qHTS. Potency, µM (doses to about 114 µM), for the others: at the highest dose activity change, negative = substrate turnover. purified TrxR1 substrate turnover, NADPH consumption readout. AID 588456, 2011. hit rate 0.01% among 390,000. Thioredoxin reductase 1, cytoplasmic (Rattus norvegicus), O89049; note: potency is the fitted concentration of half-maximal effect; % is set by controls: 0 for no effect and ±100 for the full control effect; nearly all actives have a fitted effect of over 50% in size
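Rat TrxR1, dispensed at 90 nM, was prereduced with 400 uM NADPH (final) for 5 min at ~22 deg C, then incubated with compound 15 min before 400 uM selenite. A first-read NADPH fluorescence drop versus no-compound background flagged substrates.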
rTrxR1 inhibitor: qHTS Assay for Inhibitors of Mammalian Selenoprotein Thioredoxin Reductase 1 (TrxR1): qHTS. Thioredoxin reductase 1, cytoplasmic (Rattus norvegicus), O89049. recombinant rTrxR1, NADPH fluorescence consumption, selenite substrate. Potency, µM (titrated, usually from 114 µM), for the others: top-dose activity change, negative = inhibition, usual class: inhibitors. hit rate 1% among 390,000. AID 588453, 2011; note: potency is the fitted concentration of half-maximal effect; % is set by controls: 0 for no effect and ±100 for the full control effect; nearly all actives have a fitted effect of over 65% in size
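Rat TrxR1 (90 nM in the dispensed reagent) was pre-reduced with 400 uM NADPH for 5 min at room temperature, then incubated with compound for 15 min. After 400 uM selenite was added, NADPH fluorescence (Ex 340/Em 450 nm) was followed for 8 min.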
GALK inh: qHTS Assay for Inhibitors of Human Galactokinase (GALK); Purified GALK, Kinase-Glo residual ATP luminescence; hit rate 0.007% among 270,000; Potency, µM (highest dose often 57.5 µM), inactives show top-dose activity change, negative = inhibition, usual class: inhibitors; P51570; note: potency is the fitted concentration of half-maximal effect; % is set by controls: 0 for no effect and ±100 for the full control effect
Target sequence (P51570 whole entry, looked up): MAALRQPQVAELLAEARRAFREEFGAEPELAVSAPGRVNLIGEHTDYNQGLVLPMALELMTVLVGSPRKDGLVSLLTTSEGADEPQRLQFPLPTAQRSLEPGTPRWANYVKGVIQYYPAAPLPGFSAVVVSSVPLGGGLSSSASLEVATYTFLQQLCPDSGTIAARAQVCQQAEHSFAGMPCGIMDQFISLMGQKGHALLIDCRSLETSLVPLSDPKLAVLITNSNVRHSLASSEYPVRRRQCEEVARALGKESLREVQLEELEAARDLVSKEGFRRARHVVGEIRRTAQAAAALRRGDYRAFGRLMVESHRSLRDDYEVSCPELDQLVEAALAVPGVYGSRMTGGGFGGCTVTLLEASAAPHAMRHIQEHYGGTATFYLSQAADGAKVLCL
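Luminescence from leftover ATP (Ultra-Glo luciferase/luciferin) served as read-out after a 1 h room-temperature reaction of 5 nM GALK with 35 uM ATP and 100 uM galactose.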
PINK1 modulator: A Quantitative High throughput Screen to Identify Chemical Modulators of PINK1 Expression; PINK1 immunofluorescence, high-content cytometry, 24 h; hit rate 0.2% among 410,000; Potency, µM (top dose mostly 76.6 µM), for the others: at the highest dose activation (PINK1 increase), usual class: activators; AID 624263, 2012; active = well fitted activation curve with a large enough effect; inconclusive = small, poorly fitted or top-dose-only effect; cell line not stated here; note: potency is the fitted concentration of half-maximal effect; % of control where 0% means no effect; nearly all actives have a fitted effect of over 65% in size
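Measures PINK1 amount and localization on or inside mitochondria by immunofluorescence. Stable cells get compounds at 5 concentrations for 24 hours before fixation and staining; CCCP controls included.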
Active calls of the source: *; ? = inconclusive; . = not tested or not shown; [ ] = remark or other dose. Unless noted, calls come from the whole dose curve; as a rule, active = well fitted curve in the direction sought with a large enough effect; inconclusive = small, poorly fitted or top-dose-only effect, or another doubt; inactive = no such curve, though single readings can be large; an effect the other way counts as inactive or inconclusive.

SMILES	miR-21 reporter	TrxR1 substrate	rTrxR1 inhibitor	GALK inh	PINK1 modulator
CC(C)Oc1ccc(-c2nc3c(C#N)c[nH]n3c2NC2CCCCC2)cc1	-19%	4%	6%	.	1%
CCOC(=O)N1C(=O)[C@](CC)(c2ccccc2)N1C(=O)OCC	2%	1%	3.2µM*	.	5%
O=C(/C=C/c1ccccc1)NCc1ccc2c(c1)OCO2	-16%	3%	20%	1%	1%
Cc1cc(C)c(NC(=O)Cn2nnc(-c3nc(-c4ccncc4)no3)c2N)c(C)c1	5%	1%	20%	.	0%
C=C(C)Cn1c(=O)c2c(nc3n2CCN3c2ccc(CC)cc2)n(C)c1=O	-60%	-2%[11.4 µM]	12%	.	3%
COc1ccc(C(C2C(=O)CC(C)(C)CC2=O)C2C(=O)CC(C)(C)CC2=O)cc1CO	4%	-4%	8.9µM*	3%	-1%
O=C(/C=C/c1ccco1)NCC1COc2ccccc2O1 (stereo not drawn)	-20%	1%	16µM*	-2%	5%
COc1ccc(N2C(=O)[C@@H]3C[C@H]2CN3Cc2ccc3nccnc3c2)cc1Cl	.	.	.	.	0%
CC(C)N(CC(=O)Nc1ccc(Cl)cc1C(F)(F)F)C(=O)CCl	12%	3%	16µM*	7%	-2%
O=C1CC(NS(=O)(=O)c2ccc([N+](=O)[O-])cc2)CN1c1ccc(Cl)cc1 (stereo not drawn)	.	-18%	50µM*	.	1%
Cc1cc(C)nc(Sc2ccc([N+](=O)[O-])cc2[N+](=O)[O-])n1	-5%	-15%	10µM*	1%	7%
O=C(CSc1nc2ccc([N+](=O)[O-])cc2[nH]1)NC1CCCCCC1	27%	-3%[57.1 µM]	-8%[57.1 µM]	1%	14µM*
O=C(COc1ccccc1)Nc1ccccc1C(=O)OCc1cc(=O)n2nc(C3CC3)sc2n1	2%	3%[57.1 µM]	18%[57.1 µM]	.	-1%
O=C(CCl)Nc1cn(-c2ccccc2)nc1-c1ccccc1	?	4%	13µM*	1%	-3%
O=C(Cc1ccc(Cl)cc1)Nc1ccccc1Sc1ccccc1	-5%	-10%	-12%	0%	11%
C=CCOc1ccc(C(c2c(O)nc(SC)[nH]c2=O)c2c(O)nc(SC)[nH]c2=O)cc1	.	8%	7.9µM*	.	-2%
CCOc1ccccc1C(c1c(O)nc(SC)[nH]c1=O)c1c(O)nc(SC)[nH]c1=O	.	1%	?	.	0%
NC(=O)c1ccc(-n2c(CCC(=O)O)ccc2-c2cccs2)cc1	-33%	-3%[57.1 µM]	-26%[57.1 µM]	0%	-1%
O=C(Nc1cccc(Cl)c1)Nc1nnc(-c2ccncc2)s1	?	17%[57.1 µM]	-14%[11.4 µM]	2%	7.1µM*
COc1ccc(C2(CNC(=O)/C=C\c3ccco3)CCCC2)cc1OC	-13%	-1%	10µM*	0%	1%
CCOc1ccc(C2=NC(c3ccncc3)=Nc3ccc(C)cc3N2)cc1OCC	1%	-6%	19%	.	6%
CCOC(=O)c1sc(S(C)=O)c2c1CCc1conc1-2 (stereo not drawn)	6%	1%	32µM*	.	1%
Cc1ccc(Cl)cc1NC(=O)COC(=O)CC(C)(C)CC1=NS(=O)(=O)c2ccccc2N1	26%	1%[57.1 µM]	8%[57.1 µM]	.	2%
COc1ccc(S(=O)(=O)Nc2ccc(O)c(Sc3ncn[nH]3)c2)cc1	-9%	13%	13%	-2%	.
CCC(=O)Oc1oc(-c2ccccc2)nc1C=Nc1ccc(C)cc1	-3%	5%[11.4 µM]	7%[11.4 µM]	-6%	-1%
SMILES	miR-21 reporter	TrxR1 substrate	rTrxR1 inhibitor	GALK inh	PINK1 modulator
COc1cc(=O)n2c(c1C(=O)NC(C)c1ccco1)CCN(C(=O)c1[nH]c(C)cc1C)CC2 (stereo not drawn)	.	.	.	.	0%
O=C(CBr)c1ccc(Oc2ccc(C(=O)C[n+]3ccccc3Cl)cc2)cc1	.	5%	-15%	.	1%
CN(CCO)c1cc(N2CCC3(CC2)OCCO3)c2nonc2c1[N+](=O)[O-]	1%	-33%	28µM*	1%	0%
COc1ccc(CNc2cccc3[nH]c(C(F)(F)F)nc23)cc1OC	1%	10%[57.1 µM]	?	1%	25µM*
COC(=O)/C(=C/c1ccco1)NC(=O)c1ccc(Br)o1	-4%	-17%	?	4%	1%
CC(=O)Nc1cn(-c2ccccc2)nc1-c1ccccc1	1%	-4%	11%	3%	0%
COc1cc(Cl)c(C)cc1NC(=O)c1cc(CN2CCOCC2)on1	-5%	-5%[57.1 µM]	10%[57.1 µM]	.	4%
C=CCCC1CN(Cc2ccco2)S(=O)(=O)c2c(F)cccc2O1 (stereo not drawn)	.	-3%	40µM*	.	0%
COC1=C2C[C@H](C)C[C@H](OC)[C@@H](O)[C@@H](C)C=C(C)[C@H](OC(N)=O)[C@@H](OC)C=CC=C(C)C(=O)NC(=CC1=O)C2=O	.	-1%	50µM*	.	0%
C=C1[C@@H](O)[C@H](CC(C)C)N(Cc2ccccc2Br)S1(=O)=O	.	-3%[57.1 µM]	5µM*	.	-1%
O=C(Sc1cccc2cccnc12)c1ccc(F)cc1	27%	.	.	10%	.
CC(=O)Oc1oc(-c2ccccc2)nc1C=Nc1ccccc1	-13%	-13%	40µM*	-1%	8%
COc1cc(CNc2cccc(F)c2)cc(Br)c1O	-7%	-1%[57.1 µM]	13µM*	3%	3%[38.3 µM]
CCN(C(=O)CSc1nc2ccccc2nc1Cc1ccc(F)cc1)c1cccc(C)c1	3%	-2%[57.1 µM]	18%[57.1 µM]	.	0%
CCS(=O)(=O)Nc1cccc(-c2cn3c(n2)SCC3)c1	-9%	0%	1%	1%	-1%
CCOc1ccc(-c2nnc(SCC(=O)Nc3cc(C)ccc3OC)o2)cc1	-50%	-1%	28µM*	.	3%
C[n+]1ccc(/C=C/c2ccc(C=S)cc2)c2ccccc21	.	-9%	-35%	.	45µM*
CC(=O)NS(=O)(=O)c1ccc(NC(=O)/C=C/c2ccco2)cc1	-1%	-6%[57.1 µM]	-4%	3%	1%
CCNS(=O)(=O)c1ccc(NC(=O)Cc2ccc(F)cc2)cc1	-11%	8%	12%	-7%	-7%[38.3 µM]
CC(C)CN(CC(C)C)c1ccc(/C=C/c2ccnc3ccccc23)cc1	.	8%[0.0914 µM]	9%	.	7%
O=S(=O)(Nc1cc(Sc2cccc3cccnc23)c(O)c2ccccc12)c1ccc(F)cc1	?	-14%	22µM*	0%	0%
Cc1cc(N(C)C)cc(C)c1/C=C/c1cc[n+](C)c2ccccc12	.	12%	10%	.	.
O=C(CN1CCN(c2ccc(F)cc2)CC1)c1ccc2c(c1)OCO2	-2%	4%	25µM*	-3%	-4%
CCOC(=O)c1cc([N+](=O)[O-])c([N+](=O)[O-])cc1NC(C)=O	?	-5%[57.1 µM]	3.2µM*	.	-4%
COc1ccc(OC)c(C2C3CN(C(C)C)CC=C3C(C#N)=C(N)C2(C#N)C#N)c1 (stereo not drawn)	-4%	8%	-27%	-1%	40µM*
O=C(COC(=O)/C=C/c1cccs1)Nc1nc(-c2cccc(Br)c2)cs1	-34%	2%	9%	-1%	5%
CC(=O)N1CC=C2C(C#N)=C(N)C(C#N)(C#N)C(CCc3ccccc3)C2C1 (stereo not drawn)	3%	8%	?	-3%	2%
